Measured values reported in ChEMBL document CHEMBL3988442, “University of Dundee, Small-Polar-MMV Screening Library” (2021).
Out of some 48,000 compounds screened, about 13,000 (27%) showed an effect of 50% or more. This is one part of the list.

Test system: Wolbachia pipientis
Assay: Anti-Wolbachia Cell-Based Screen
Format: functional
Parameters: scale not given: in the data most compounds retested in dose-response had high values
Settings: 5 µM

SMILES | Percent Effect [%]
COc1cccc2c1N(Cc1nc3c(cnn3C)c(=O)[nH]1)CCC2 | -0.8657
CC(C)NC(=O)C1CN(C(=O)Nc2ccccc2)CC12CCOCC2 (centres undefined) | 0.6544
Cc1cnn(CCNCC(=O)NCCOc2ccccc2)c1 | -6.94
CCN1CC(C(=O)NCc2cccc(SC)c2)CC1=O (centres undefined) | -13.72
COCCN1CCC2(CCCN(C(=O)c3ccoc3C)C2)C1=O (centres undefined) | -2.249
CCCC(=O)NC1CCCN(Cc2cccs2)C1 (centres undefined) | 90.44
CS(=O)(=O)Cc1ccccc1NCc1cc(Cl)ccc1Cl | 3.453
Cc1ccoc1C(=O)N1CC[C@@H]2O[C@@H](C)C[C@H]2C1 | 0.7135
CC(C)OCc1ncn2c1CN(Cc1ccoc1)CCC2.O=C(O)C(F)(F)F | -8.556
COC(=O)CCNC(=O)c1ccc(NC(=O)N(C)CC(C)(C)C)cc1 | 28.42
O=C(NCCOCCO)[C@@]12CNC[C@@H]1CN(C1CCCC1)C2 | -7.865
Cc1cc(N2CCC3(CCCN(CCO)C3=O)C2)nc2cc(Cl)ccc12 (centres undefined) | 98.58
CCC(O)CNc1ccc(-c2nc(CC(C)C)no2)cn1 (centres undefined) | -5.208
Cc1nc(-c2ccc(NCCc3ccc(O)cc3)nc2)[nH]c(=O)c1C | -6.931
O=C(NC1(c2nnn(Cc3ccncc3)n2)CCCC1)c1ccccc1 | -7.35
COC(=O)c1ccc2c(-c3ccnc(N[C@@H](C)CO)n3)c[nH]c2c1 | 96.47
CCn1nccc1CN(C)C(=O)Cn1nc(C)c(C)c1C | 98.15
Cc1cccc(C(=O)N2CCN(CCOC(C)C)CC2)n1 | 2.598
CCC[C@H]1CN(CCS(C)(=O)=O)C[C@@H]1NC(=O)c1cc[nH]n1 | -12.34
O=C(CCc1cc(O)no1)N1CCCC(COc2ccc(F)cc2)C1 (centres undefined) | -11.68
O=c1nc(SCc2ccc(Cl)cc2)c2c(n1CCO)CCC2 | 7.751
CCn1cnnc1CNC(=O)N(C)Cc1c(F)cccc1Cl | -9.877
CN1CCN(C(=O)c2ccnc(N3CCOC(C(F)(F)F)C3)c2)CC1 (centres undefined) | 130.4
CN(C)C(=O)c1cc2c(nc1NCC1CC1)CCN(CC1CC1)CC2 | 87.77
Cc1cc2c(=O)n3c(nc2s1)CCN(Cc1[nH]cnc1C)CC3.Cl | 117

SMILES | Percent Effect [%]
CC(Nc1ccc(N2C(=O)CCCC2=O)cc1)c1ccc(C#N)cc1 (centres undefined) | -5.853
CC(=O)N1CCN(c2nc3c(cnn3C(C)(C)C)c(=O)[nH]2)CC1 | -9.111
Cn1cc(C(=O)N2C[C@@H]3COC[C@]3(COCc3cccnc3)C2)cn1 | 5.656
CC(C)n1[nH]c(=O)c2c1NC(=O)CC2c1cccnc1 (centres undefined) | 10.81
CC(C)c1nn(C)c(Cl)c1CNCc1ccc2c(c1)OCCO2.Cl | -6.63
COCCN(C)C[C@@H]1CN(C(=O)c2c(F)ccc(OC)c2F)C[C@@H]1CO | -13.51
c1ccc(C2CCN(c3cncc(-n4cccn4)n3)CC2)cc1 | -3.284
Cc1occc1C(=O)N1CC(C(=O)N2CCOCC2)C2(CCOCC2)C1 (centres undefined) | -11.45
CCn1ncnc1C1CC(=O)NCc2nc(N3CCOCC3)sc21 (centres undefined) | 112.6
NC(=O)C1CCN(C(=O)Cn2nc(-c3ccccc3)oc2=O)C1 (centres undefined) | -8.478
O=C(c1cscn1)N1C[C@@H]2C[C@@H](c3nnc(C4CC4)o3)O[C@@H]2C1 | -5.593
CS(=O)(=O)NCCNC(=O)NC1(c2ccc(Cl)cc2)CCC1 | -10.79
CCc1ccc(C2CCCN2C(=O)Cc2ccc(NC(C)=O)cc2)o1 (centres undefined) | -1.143
O=C(NCC(F)(F)F)C1CCC(=O)N(C2CCCC2)C1 (centres undefined) | 11.17
CC(C)c1noc(C(C)S(=O)(=O)Cc2nc(C3CC3)no2)n1 (centres undefined) | 8.57
O=C1NCCN1C1CCN(Cc2nc(-c3ccc(F)cc3)no2)CC1 | 108.3
O=C(Nc1ccc(CC(=O)N2CCSCC2)cc1)NC1CCCC1 | -7.412
COC(=O)c1cccc(CNC(=O)CC(F)(F)F)c1 | -8.665
O=C(c1[nH]nc2c1CCCC2)N1CCC(OCCN2CCCCC2)C1 (centres undefined) | 5.05
O=C(O)C(F)(F)F.O=C(c1ccco1)N1CC[C@@H]2CN(C3CCOCC3)CCO[C@@H]2C1 | 107.9
CN(Cc1ccccc1)c1ccc(C(F)(F)F)cn1 | 3.007
O=C1CC(c2ccccc2F)c2c(n3ccsc3nc2=O)N1 (centres undefined) | 13.25
CC(C)NC(=O)[C@@H]1C[C@H](N)CN1C(=O)c1cc2ccccc2[nH]c1=O | -13.02
CCc1ccc(-c2c(C)c(-c3cnn(C)c3)nc(N)c2C#N)o1 | 7.382
CCN(Cc1ccccc1Cl)Cn1nc(C)c2c(C)onc2c1=O | 88.73

SMILES | Percent Effect [%]
O=C(Cc1cccnc1)N1CCC2(CC1)CCN(C1CCOCC1)CC2.O=C(O)C(F)(F)F.O=C(O)C(F)(F)F | 1.334
O=C1NCCCCC1NC(=O)C1(c2ccccc2)CCOCC1 (centres undefined) | -10.73
Cc1nc(C)n(Cc2cccc(NC(=O)N(C)CCC(C)O)c2)n1 (centres undefined) | -6.821
CCN(CC)[C@@H]1CN(Cc2ccc(C)o2)[C@@H]2CCCO[C@H]12 | -8.708
COCC(O)CN1CCC(NC(=O)c2ccccc2Cl)CC1 (centres undefined) | -8.699
CN(C)Cc1nc2c(o1)CN(S(=O)(=O)c1cccs1)C2.O=C(O)C(F)(F)F | 113.1
Cc1nc[nH]c1C(=O)N1CCCC2(CN(C)C(=O)O2)C1 (centres undefined) | -29.59
COc1cc(C(C)=O)ccc1OCC(=O)N(Cc1ccsc1)C1CC1 | -7.993
N#Cc1ccccc1N1CCCN(CC(=O)Nc2ccccc2Cl)CC1 | 11.85
COc1cccc(SCCCn2cnc3c(N)ncnc32)c1 | 97.7
COc1cccc(N2CCN(Cc3nccn3C(C)C)CC2=O)c1 | 98.08
COC1CCC(N(C)c2ccnc(N(C)C)n2)CC1 (centres undefined) | 2.902
COc1cccc2c1CCN(C(=O)NCCc1nccn1C)C2 | 2.215
CS(=O)(=O)c1cc(Cl)cnc1C1CCCN(C(=O)C2CCOCC2)C1 (centres undefined) | 120.4
Cc1nc(COC(=O)c2cccc3c2OCCO3)no1 | 110.5
CCn1cnnc1CNC(=O)N1CCOCC1 | -3.836
Cc1csc(CN2C[C@@H]3COC[C@]3(COCC(=O)N(C)C)C2)n1.O=C(O)C(F)(F)F | 103.7
CC(=O)N1CCC(c2nccnc2-c2ccc(F)cc2)CC1 | 97.61
Cn1nc2c(cc1=O)CN(CC(=O)Nc1nncs1)CC2 | -9.972
Cc1ccc(-c2nn3c(nc2=O)-c2ccccc2NC3C(=O)O)cc1C (centres undefined) | -8.788
O=C(O)C(F)(F)F.O=C(O)C(F)(F)F.O=C(O)C(F)(F)F.O=C(O)c1c(-c2cncnc2)ncc2c1CCN(Cc1cccnc1)C2 | 96.39
Cc1ccn(-c2ccc(C(=O)N3CCCC(C(N)=O)C3)cc2)n1 (centres undefined) | -6.024
COc1ncc(Cl)c(NCc2ccc(C(=O)N(C)C)cc2)n1 | -9.459
O=C(CN1C(=O)CCC1=O)N1CCOC2(CCOCC2)C1 | 13.71
Cc1ccc2oc(C(=O)N3CCC(C(=O)N4CCCC4)CC3)cc2n1 | -8.823

SMILES | Percent Effect [%]
CSc1ccc(C(=O)C2CCCN(C(=O)CCn3cnnn3)C2)cc1 (centres undefined) | 95.72
CCNS(=O)(=O)c1ccc2c(c1)c(=O)n(CC)c(=O)n2CC | 90.08
COC(CNC(=O)c1cn(C)nn1)c1ccc(C)s1 (centres undefined) | -8.016
c1cc2c(cc1-c1noc3c1CN(C1CCSCC1)CC3)OCO2 | -0.3794
O=C(CCC1CCCO1)NS(=O)(=O)c1ccc(Cl)cc1 (centres undefined) | -0.06204
CN(CCO)Cc1nnc(C2CCN(C(=O)C3CCOCC3)CC2)n1C | -7.962
Cc1ccc(CNC2(Cc3cc(CC(C)C)on3)COC2)o1 | 0.7021
Fc1ccc(OCC2CCCO2)c(NCc2cn3cccnc3n2)c1 (centres undefined) | -2.31
c1ccc(-c2nc(CN3CCn4c(nnc4C4CC4)C3)cs2)cc1 | 1.064
O=c1n(CCNCc2ccc3ccccc3c2)nc2ccccn12 | 96.37
Cc1ncsc1CN1CCOC(C)(C(=O)N2CCOCC2)C1 (centres undefined) | 106.3
CC(C)OC[C@H]1CCC[C@]12CN(S(=O)(=O)c1cccs1)CCO2 | -17.54
CCCc1n[nH]c(C2CN(CC(=O)N(C)Cc3ccco3)CCO2)n1 (centres undefined) | -31.39
O=C(O)CN1CCc2onc(C(c3ccccc3)c3ccccc3)c2C1 | -16.17
CC(C)CN1CC(C(=O)NCc2cccnc2-n2cccn2)CC1=O (centres undefined) | 126
CCN1CCCCC1C(=O)N1CCC(OC2CCCC2)CC1 (centres undefined) | 102.5
CC(C)c1ocnc1C(=O)NC1(c2cccc(F)c2)CCOCC1 | -15.1
CC[C@H]1CN(S(C)(=O)=O)CC[C@H]1CC(=O)NCCSC | -2.393
Cn1ccc(CNC(=O)Nc2ccc(S(=O)(=O)C(F)F)cc2)c1 | -20.88
Cn1cc(C(=O)NCCCN2CCCCCC2=O)c(-c2cccnc2)n1 | -24.83
CC1CCCCN1C(=O)c1coc(COc2cccc3cnccc23)n1 (centres undefined) | -5.431
Cc1cccc2c1cnn2CCCNC(=O)C(C)C | -3.766
Cc1[nH]c(=O)[nH]c(=O)c1CN1CCCC(CCc2ccccc2)C1 (centres undefined) | -19.89
c1ccc(COC2CCN(c3cncc(-n4cccn4)n3)CC2)cc1 | 1.342
